# Experiments:
# Assay in all cases: DAPPL (digital affinity profiling via proximity ligation, sequencing); 10 mM Tris-HCl pH 7.5, 50 mM NaCl, 1 mM DTT, 4% glycerol, room temperature, 30 min; GST-TFs on glutathione beads, 16-mer random dsDNA library, 0.1% formaldehyde crosslink after washing; high values mean tight binding
# [1] = target: T1, FLI1 (Homo sapiens, UniProt Q01543 1-452); settings: protein: recombinant; tags: N-terminal GST; dsDNA, one strand shown
# T1 sequence: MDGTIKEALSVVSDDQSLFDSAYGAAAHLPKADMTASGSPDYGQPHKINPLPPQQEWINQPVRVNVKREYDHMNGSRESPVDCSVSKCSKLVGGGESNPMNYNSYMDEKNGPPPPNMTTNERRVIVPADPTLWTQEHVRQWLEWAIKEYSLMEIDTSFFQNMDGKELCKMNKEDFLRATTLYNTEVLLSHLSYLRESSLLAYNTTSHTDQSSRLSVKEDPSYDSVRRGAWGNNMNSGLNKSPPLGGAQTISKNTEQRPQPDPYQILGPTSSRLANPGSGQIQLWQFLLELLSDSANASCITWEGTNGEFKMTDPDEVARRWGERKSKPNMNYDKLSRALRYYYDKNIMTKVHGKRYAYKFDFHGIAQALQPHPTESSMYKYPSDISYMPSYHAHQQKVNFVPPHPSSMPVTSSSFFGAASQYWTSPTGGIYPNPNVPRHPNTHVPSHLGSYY
# Procedure, shortened: (§1)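 In yeast, human transcription factors were expressed with a GST fusion, then pulled down on glutathione beads and given DNA barcodes. Pooled with a tag-only sample, they were exposed to 200 nmole of a 16-mer random double-stranded DNA library (Tris/NaCl/DTT/glycerol buffer, room temperature, 30 min), washed, crosslinked with 0.1% formaldehyde, proximity-ligated using BsaI/T4 ligase for 1 h at 37 °C, PCR-amplified and read on an Illumina NextSeq500. Each hexamer's frequency of reads for a factor, divided by the matching frequency for the tag-only sample, gives the binding signal.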
# [2] = target: T2, ELK1 (Homo sapiens, UniProt P19419 1-428); settings: protein: recombinant; tags: N-terminal GST; dsDNA, one strand shown
# T2 sequence: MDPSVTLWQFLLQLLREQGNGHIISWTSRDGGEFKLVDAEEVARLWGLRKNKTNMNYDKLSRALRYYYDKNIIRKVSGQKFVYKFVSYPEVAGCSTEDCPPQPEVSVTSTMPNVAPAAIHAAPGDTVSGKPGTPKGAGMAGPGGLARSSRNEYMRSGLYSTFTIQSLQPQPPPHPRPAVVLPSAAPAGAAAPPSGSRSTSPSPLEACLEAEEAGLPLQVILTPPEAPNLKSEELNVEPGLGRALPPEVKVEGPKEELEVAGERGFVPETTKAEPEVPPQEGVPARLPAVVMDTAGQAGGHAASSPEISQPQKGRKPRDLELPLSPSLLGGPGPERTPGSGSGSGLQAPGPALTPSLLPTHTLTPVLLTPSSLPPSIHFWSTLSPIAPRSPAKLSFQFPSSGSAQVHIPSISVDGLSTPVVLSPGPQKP
# Procedure, shortened: as §1
# [3] = target: T3, GABPA (Homo sapiens, UniProt Q06546 1-454); settings: protein: recombinant; tags: N-terminal GST; dsDNA, one strand shown
# T3 sequence: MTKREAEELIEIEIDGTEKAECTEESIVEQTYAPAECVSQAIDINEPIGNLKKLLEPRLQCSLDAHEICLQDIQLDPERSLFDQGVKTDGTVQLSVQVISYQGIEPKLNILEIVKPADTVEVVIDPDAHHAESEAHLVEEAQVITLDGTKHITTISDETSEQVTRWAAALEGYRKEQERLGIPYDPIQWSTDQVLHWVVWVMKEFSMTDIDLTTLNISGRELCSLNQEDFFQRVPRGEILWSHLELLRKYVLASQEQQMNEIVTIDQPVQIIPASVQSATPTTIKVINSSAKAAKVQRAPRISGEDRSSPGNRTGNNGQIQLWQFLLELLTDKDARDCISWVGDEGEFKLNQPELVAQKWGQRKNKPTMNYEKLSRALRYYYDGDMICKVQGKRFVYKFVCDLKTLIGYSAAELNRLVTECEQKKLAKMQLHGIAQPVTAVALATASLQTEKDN
# Procedure, shortened: as §1
# [4] = target: T4, ERG (Homo sapiens, UniProt P11308 1-479); settings: protein: recombinant; tags: N-terminal GST; dsDNA, one strand shown
# T4 sequence: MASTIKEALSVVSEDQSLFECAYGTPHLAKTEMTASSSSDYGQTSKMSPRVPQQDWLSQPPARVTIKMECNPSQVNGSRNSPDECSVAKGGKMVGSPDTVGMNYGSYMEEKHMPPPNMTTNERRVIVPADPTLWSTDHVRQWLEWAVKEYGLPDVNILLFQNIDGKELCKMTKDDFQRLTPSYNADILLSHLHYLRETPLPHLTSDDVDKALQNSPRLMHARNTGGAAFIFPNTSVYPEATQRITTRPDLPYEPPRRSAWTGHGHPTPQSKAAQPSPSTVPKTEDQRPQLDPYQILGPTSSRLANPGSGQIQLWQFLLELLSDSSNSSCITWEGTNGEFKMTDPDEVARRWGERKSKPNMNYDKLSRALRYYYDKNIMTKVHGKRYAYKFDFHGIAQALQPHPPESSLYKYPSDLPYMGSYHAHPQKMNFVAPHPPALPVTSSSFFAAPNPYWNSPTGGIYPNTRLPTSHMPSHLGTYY
# Procedure, shortened: as §1
# [5] = target: ELF1 (Homo sapiens, UniProt P32519 1-619); settings: protein: recombinant; tags: N-terminal GST; dsDNA, one strand shown
# Sequence of ELF1 (P32519 whole entry): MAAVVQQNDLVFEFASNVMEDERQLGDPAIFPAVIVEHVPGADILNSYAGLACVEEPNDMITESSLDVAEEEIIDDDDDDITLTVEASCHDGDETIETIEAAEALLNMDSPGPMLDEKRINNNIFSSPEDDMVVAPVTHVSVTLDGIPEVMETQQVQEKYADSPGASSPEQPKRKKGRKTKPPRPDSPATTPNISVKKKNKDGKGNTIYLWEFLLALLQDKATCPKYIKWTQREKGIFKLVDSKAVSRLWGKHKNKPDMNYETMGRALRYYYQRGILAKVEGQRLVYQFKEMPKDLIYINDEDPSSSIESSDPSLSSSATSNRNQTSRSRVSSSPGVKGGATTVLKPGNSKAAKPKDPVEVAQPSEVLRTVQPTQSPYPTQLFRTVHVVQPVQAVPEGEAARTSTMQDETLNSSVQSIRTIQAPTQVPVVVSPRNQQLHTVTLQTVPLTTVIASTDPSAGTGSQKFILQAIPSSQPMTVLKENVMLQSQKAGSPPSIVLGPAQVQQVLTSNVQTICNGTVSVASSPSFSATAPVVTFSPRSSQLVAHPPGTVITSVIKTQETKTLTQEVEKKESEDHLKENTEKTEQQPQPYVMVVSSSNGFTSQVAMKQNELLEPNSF
# Procedure, shortened: as §1
# [6] = target: T5, EHF (Homo sapiens, UniProt Q9NZC4 1-300); settings: protein: recombinant; tags: N-terminal GST; dsDNA, one strand shown
# T5 sequence: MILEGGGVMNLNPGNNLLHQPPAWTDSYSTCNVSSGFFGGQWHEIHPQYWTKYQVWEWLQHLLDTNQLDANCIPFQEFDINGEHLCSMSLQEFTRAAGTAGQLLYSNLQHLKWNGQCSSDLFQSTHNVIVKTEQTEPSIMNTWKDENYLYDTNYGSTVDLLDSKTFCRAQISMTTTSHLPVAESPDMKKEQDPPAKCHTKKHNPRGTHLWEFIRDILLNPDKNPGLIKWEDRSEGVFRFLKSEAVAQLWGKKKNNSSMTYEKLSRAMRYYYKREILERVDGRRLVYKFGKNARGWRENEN
# Procedure, shortened: as §1
# [7] = target: SPI1 (Homo sapiens, UniProt P17947 1-270); settings: protein: recombinant; tags: N-terminal GST; dsDNA, one strand shown
# Procedure, shortened: as §1
# [8] = target: SPIB (Homo sapiens, UniProt Q01892 1-262); settings: protein: recombinant; tags: N-terminal GST; dsDNA, one strand shown
# Sequence of SPIB (Q01892 whole entry): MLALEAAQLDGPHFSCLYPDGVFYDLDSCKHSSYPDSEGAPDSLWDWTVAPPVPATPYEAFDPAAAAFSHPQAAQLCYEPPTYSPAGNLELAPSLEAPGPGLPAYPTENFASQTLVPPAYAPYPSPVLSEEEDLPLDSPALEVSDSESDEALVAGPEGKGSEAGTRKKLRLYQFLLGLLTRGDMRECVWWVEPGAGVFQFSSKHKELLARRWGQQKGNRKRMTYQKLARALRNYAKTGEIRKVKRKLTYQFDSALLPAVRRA
# Procedure, shortened: as §1
# [9] = target: T6, ELK3 (Homo sapiens, UniProt P41970 1-407); settings: protein: recombinant; tags: N-terminal GST; dsDNA, one strand shown
# T6 sequence: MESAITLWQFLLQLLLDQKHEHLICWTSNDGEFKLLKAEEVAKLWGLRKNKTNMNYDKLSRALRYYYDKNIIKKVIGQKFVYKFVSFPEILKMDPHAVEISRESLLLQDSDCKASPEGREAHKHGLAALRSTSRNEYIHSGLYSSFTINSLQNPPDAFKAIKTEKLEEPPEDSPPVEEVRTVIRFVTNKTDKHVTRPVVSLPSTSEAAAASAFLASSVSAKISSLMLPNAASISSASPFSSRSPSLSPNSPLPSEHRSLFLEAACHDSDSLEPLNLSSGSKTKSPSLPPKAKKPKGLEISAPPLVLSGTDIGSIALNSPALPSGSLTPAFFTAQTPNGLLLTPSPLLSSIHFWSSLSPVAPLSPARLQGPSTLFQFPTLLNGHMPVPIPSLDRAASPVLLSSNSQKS
# Procedure, shortened: as §1
# [10] = target: T7, FEV (Homo sapiens, UniProt Q99581 1-238); settings: protein: recombinant; tags: N-terminal GST; dsDNA, one strand shown
# T7 sequence: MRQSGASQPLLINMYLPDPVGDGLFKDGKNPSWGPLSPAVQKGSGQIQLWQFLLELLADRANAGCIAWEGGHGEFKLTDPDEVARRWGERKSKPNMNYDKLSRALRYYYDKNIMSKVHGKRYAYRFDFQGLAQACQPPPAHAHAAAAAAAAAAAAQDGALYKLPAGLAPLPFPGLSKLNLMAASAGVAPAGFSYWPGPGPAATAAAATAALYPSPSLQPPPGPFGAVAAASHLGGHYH
# Procedure, shortened: as §1
# [11] = target: ETV5 (Homo sapiens, UniProt P41161 1-510); settings: protein: recombinant; tags: N-terminal GST; dsDNA, one strand shown
# Sequence of ETV5 (P41161 whole entry): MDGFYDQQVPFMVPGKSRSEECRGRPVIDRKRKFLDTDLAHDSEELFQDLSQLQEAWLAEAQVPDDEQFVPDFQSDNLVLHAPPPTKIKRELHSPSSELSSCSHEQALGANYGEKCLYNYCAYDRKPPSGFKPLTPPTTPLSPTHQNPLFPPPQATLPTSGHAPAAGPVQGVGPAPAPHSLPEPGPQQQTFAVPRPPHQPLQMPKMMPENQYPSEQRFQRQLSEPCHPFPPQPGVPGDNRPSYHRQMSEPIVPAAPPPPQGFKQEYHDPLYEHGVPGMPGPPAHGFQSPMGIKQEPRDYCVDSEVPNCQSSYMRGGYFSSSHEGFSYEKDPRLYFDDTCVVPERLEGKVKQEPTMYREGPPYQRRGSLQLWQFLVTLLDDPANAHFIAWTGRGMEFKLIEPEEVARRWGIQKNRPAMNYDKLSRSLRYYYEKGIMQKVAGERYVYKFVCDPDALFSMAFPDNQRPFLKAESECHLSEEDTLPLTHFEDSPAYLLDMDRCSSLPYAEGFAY
# Procedure, shortened: as §1
# [12] = target: HSF1 (Homo sapiens, UniProt Q00613 1-529); settings: protein: recombinant; tags: N-terminal GST; chain copies: 3; dsDNA, one strand shown
# Sequence of HSF1 (Q00613 whole entry): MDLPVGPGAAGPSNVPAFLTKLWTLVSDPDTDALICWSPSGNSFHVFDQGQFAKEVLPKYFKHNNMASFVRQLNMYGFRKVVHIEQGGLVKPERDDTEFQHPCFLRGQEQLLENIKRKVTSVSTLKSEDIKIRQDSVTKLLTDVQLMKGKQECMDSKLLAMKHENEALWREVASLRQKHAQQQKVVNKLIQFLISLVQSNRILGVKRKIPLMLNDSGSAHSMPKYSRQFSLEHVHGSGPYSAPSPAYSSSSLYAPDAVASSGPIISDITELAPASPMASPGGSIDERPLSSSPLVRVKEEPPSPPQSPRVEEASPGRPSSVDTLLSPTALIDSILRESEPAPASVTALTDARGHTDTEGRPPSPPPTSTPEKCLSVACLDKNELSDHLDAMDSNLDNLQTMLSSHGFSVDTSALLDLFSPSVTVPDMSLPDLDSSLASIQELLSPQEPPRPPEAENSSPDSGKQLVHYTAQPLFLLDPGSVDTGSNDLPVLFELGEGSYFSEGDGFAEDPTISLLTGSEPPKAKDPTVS
# Procedure, shortened: as §1
# [13] = target: T8, SPIC (Homo sapiens, UniProt Q8N5J4 1-248); settings: protein: recombinant; tags: N-terminal GST; dsDNA, one strand shown
# T8 sequence: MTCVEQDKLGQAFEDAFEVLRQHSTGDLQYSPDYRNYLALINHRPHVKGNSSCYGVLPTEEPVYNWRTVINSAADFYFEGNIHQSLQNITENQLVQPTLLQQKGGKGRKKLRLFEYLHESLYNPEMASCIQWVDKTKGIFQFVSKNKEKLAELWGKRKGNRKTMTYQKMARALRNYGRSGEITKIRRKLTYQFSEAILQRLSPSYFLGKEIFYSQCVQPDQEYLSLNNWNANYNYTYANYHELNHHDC
# Procedure, shortened: as §1
# [14] = target: ELF4 (Homo sapiens, UniProt Q99607 1-663); settings: protein: recombinant; tags: N-terminal GST; dsDNA, one strand shown
# Sequence of ELF4 (Q99607 whole entry): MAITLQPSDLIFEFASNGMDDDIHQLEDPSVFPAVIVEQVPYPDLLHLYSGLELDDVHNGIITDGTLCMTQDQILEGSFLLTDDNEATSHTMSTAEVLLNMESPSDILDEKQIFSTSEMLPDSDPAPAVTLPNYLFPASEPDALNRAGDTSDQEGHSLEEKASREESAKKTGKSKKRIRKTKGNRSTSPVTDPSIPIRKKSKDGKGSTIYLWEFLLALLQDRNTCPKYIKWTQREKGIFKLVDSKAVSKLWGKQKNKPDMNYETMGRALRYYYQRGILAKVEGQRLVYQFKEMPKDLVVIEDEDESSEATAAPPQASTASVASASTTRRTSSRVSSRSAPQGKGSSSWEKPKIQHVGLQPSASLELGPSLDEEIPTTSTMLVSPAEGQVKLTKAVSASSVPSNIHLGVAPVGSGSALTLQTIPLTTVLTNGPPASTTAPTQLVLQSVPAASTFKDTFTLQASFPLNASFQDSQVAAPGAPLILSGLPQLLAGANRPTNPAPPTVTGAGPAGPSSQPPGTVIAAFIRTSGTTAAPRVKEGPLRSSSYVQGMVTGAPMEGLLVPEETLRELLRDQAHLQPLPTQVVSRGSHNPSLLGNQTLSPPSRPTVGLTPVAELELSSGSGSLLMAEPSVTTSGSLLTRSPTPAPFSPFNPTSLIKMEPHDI
# Procedure, shortened: as §1
# [15] = target: T9, ELK4 (Homo sapiens, UniProt P28324-2 1-405); settings: protein: recombinant; tags: N-terminal GST; dsDNA, one strand shown
# T9 sequence: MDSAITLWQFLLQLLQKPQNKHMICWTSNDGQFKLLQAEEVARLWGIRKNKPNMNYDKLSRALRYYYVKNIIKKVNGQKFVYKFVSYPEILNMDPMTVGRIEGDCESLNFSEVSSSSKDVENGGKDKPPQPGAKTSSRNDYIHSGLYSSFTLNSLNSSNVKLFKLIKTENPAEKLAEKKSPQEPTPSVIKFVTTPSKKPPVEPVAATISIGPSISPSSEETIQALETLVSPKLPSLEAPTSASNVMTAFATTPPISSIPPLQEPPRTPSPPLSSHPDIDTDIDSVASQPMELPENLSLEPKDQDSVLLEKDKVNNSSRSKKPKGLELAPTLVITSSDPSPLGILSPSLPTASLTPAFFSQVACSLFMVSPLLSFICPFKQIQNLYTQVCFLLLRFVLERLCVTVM
# Procedure, shortened: as §1
# [16] = target: T10, ETV2 (Homo sapiens, UniProt O00321 1-342); settings: protein: recombinant; tags: N-terminal GST; dsDNA, one strand shown
# T10 sequence: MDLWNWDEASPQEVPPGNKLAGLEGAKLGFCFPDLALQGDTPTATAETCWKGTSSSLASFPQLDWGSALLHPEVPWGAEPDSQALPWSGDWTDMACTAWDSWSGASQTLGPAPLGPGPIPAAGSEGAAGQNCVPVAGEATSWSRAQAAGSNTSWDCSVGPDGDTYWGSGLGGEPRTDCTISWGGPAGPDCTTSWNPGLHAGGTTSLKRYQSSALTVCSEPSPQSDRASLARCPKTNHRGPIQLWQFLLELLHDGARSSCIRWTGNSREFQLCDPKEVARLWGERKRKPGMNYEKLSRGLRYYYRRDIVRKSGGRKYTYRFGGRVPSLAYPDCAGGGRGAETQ
# Procedure, shortened: as §1
# [17] = target: T11, ELF3 (Homo sapiens, UniProt P78545 1-371); settings: protein: recombinant; tags: N-terminal GST; dsDNA, one strand shown
# T11 sequence: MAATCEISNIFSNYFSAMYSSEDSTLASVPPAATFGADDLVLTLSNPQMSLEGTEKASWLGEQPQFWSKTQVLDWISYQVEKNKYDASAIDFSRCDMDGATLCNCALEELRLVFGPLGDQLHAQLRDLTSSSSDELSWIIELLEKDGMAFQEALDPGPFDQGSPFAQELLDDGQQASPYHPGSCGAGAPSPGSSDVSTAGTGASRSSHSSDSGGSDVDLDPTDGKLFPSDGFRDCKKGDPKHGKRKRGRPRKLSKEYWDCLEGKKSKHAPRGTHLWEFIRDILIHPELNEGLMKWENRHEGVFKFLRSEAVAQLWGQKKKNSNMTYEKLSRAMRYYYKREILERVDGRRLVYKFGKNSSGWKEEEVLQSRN
# Procedure, shortened: as §1
# [18] = target: CRX (Homo sapiens, UniProt O43186 1-299); settings: protein: recombinant; tags: N-terminal GST; dsDNA, one strand shown
# Sequence of CRX (O43186 whole entry): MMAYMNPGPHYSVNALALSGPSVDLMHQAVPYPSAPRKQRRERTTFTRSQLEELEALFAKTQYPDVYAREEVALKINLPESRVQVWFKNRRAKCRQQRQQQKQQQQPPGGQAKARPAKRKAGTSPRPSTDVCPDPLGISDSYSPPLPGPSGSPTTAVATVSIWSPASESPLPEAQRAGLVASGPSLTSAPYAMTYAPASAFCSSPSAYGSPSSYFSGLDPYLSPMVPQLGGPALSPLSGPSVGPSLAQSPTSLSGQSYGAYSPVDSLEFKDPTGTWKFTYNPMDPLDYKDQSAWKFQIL
# Procedure, shortened: as §1
# [19] = target: ETV1 (Homo sapiens, UniProt P50549 1-477); settings: protein: recombinant; tags: N-terminal GST; dsDNA, one strand shown
# Sequence of ETV1 (P50549 whole entry): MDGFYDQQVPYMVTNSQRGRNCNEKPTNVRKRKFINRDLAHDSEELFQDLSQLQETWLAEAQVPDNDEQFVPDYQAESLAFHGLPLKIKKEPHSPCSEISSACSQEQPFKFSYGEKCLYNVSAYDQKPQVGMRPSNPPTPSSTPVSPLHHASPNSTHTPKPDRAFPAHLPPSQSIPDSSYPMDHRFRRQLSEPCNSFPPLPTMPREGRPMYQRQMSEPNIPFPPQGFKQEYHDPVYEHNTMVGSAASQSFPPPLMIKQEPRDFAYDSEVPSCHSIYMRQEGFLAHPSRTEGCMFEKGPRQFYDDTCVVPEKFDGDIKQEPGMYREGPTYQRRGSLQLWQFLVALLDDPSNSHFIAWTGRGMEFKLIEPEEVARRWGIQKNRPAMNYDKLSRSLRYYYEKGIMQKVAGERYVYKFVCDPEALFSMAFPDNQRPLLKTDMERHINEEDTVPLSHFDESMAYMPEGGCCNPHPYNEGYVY
# Procedure, shortened: as §1
sequence,measurement,setting,value
AAATGT,binding signal,[1],"1.24 fold enrichment (6-mer frequency, TF over GST control)"
same,binding signal,[2],"1.19 fold enrichment (6-mer frequency, TF over GST control)"
same,binding signal,[3],"1.25 fold enrichment (6-mer frequency, TF over GST control)"
same,binding signal,[4],"1.31 fold enrichment (6-mer frequency, TF over GST control)"
same,binding signal,[5],"1.38 fold enrichment (6-mer frequency, TF over GST control)"
same,binding signal,[6],"1.32 fold enrichment (6-mer frequency, TF over GST control)"
same,binding signal,[7],"1.26 fold enrichment (6-mer frequency, TF over GST control)"
same,binding signal,[8],"1.42 fold enrichment (6-mer frequency, TF over GST control)"
same,binding signal,[9],"1.37 fold enrichment (6-mer frequency, TF over GST control)"
same,binding signal,[10],"1.27 fold enrichment (6-mer frequency, TF over GST control)"
same,binding signal,[11],"1.28 fold enrichment (6-mer frequency, TF over GST control)"
same,binding signal,[12],"1.19 fold enrichment (6-mer frequency, TF over GST control)"
same,binding signal,[13],"1.25 fold enrichment (6-mer frequency, TF over GST control)"
same,binding signal,[14],"1.27 fold enrichment (6-mer frequency, TF over GST control)"
same,binding signal,[15],"1.4 fold enrichment (6-mer frequency, TF over GST control)"
same,binding signal,[16],"1.36 fold enrichment (6-mer frequency, TF over GST control)"
same,binding signal,[17],"1.54 fold enrichment (6-mer frequency, TF over GST control)"
same,binding signal,[18],"1.04 fold enrichment (6-mer frequency, TF over GST control)"
same,binding signal,[19],"1.39 fold enrichment (6-mer frequency, TF over GST control)"
